Compound activity (PubChem)
Sampled rows, rich in hits. Any-hit rate of the full collection: about 5.2%.
Sfp inh: Sfp phosphopantetheinyl transferase inhibition; Q9F4F7; Biochemical Sfp PPTase activity, qHTS; Potency, µM, without a hit: largest response in the series, negative = inhibition, usual class: inhibitors; hit rate 3.5% among 310,000; AID 1490;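 note: the enzyme is Sfp with the accession as filed and its product quenches rhodamine fluorescence; 0% = enzyme reaction without inhibitor and -100% = no enzyme wells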
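Step 1, compound plus 15 nM Sfp-PPTase, 15 min, room temperature. Step 2, add rhodamine-CoA (5 uM) and BHQ-2-YbbR (12.5 uM). Step 3, read 525/598 nm fluorescence at 0 and 30 min.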
VDR inhibitor: vitamin D3 receptor (human) inhibition. VDR-SRC2-3 peptide fluorescence polarization, 2 h. Potency, µM, for inactives: max response, negative = inhibition, most hits filed as inhibitors. hit rate 0.93% among 400,000
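Reagent solutions, kept cold and dark, are dispensed first; compounds are then pinned in at 23 nl, plates briefly spun, and incubated 2 h at ambient temperature. Inhibition of VDR–SRC2-3 peptide binding is read by fluorescence polarization.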
mIDH1 inhibitor: inhibitors of human mutant IDH1 R132H; IDH1-R132H enzyme, NADPH consumption, diaphorase/resazurin fluorescence; O75874; Potency, µM (doses to about 76.6 µM), for the others: at the highest dose activity change, negative = inhibition, hits mostly inhibitors; hit rate 0.093% among 390,000; note: nearly all actives have a fitted effect of over 65% in size
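IDH1-R132H (0.5 ug/mL dispensed) in pH 7.5 Tris buffer was preincubated 30 min with compound, then given a substrate mix of 0.016 mM NADPH and 2 mM alpha-KG for 80 min at room temperature; remaining NADPH was read by diaphorase/resazurin fluorescence.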
TrxR1 substrate: rat thioredoxin reductase 1 substrate activity; O89049; purified TrxR1 substrate turnover, NADPH consumption readout; Potency, µM (series often up to 114 µM), for the others: at the top dose activity change, negative = substrate turnover; hit rate 0.01% among 390,000; note: nearly all actives have a fitted effect of over 50% in size
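Rat TrxR1, dispensed at 90 nM, was prereduced with 400 uM NADPH (final) for 5 min at ~22 deg C, then incubated with compound 15 min before 400 uM selenite. A first-read NADPH fluorescence drop versus no-compound background flagged substrates.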
PLK1 PBD block: inhibitors of human PLK1 polo-box domain binding; P53350; Plk1 PBD binding of FITC phosphopeptide, fluorescence polarization; Potency, µM, inactives show max response, negative = inhibition, usual class: inhibitors; hit rate 2.8% among 360,000; AID 720504; note: series mostly up to about 57 µM; nearly all actives have a fitted effect of over 65% in size
Target sequence (P53350 whole entry, looked up, the tested form may be a part): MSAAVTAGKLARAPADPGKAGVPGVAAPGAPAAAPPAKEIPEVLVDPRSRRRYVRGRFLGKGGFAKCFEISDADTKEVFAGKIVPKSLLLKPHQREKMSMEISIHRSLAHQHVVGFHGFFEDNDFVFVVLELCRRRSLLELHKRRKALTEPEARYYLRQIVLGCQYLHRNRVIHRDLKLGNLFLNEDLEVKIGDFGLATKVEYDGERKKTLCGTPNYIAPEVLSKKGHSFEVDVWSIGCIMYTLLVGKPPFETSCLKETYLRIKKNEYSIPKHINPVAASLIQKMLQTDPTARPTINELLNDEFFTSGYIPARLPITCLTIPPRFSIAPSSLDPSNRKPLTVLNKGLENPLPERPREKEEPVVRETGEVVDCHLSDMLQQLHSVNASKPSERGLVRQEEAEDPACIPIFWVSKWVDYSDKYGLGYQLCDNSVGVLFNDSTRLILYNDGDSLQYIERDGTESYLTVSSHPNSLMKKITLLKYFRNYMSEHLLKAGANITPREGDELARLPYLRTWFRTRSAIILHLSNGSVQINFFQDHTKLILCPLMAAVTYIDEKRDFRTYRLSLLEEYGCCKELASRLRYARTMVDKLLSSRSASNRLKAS
rTrxR1 inhibitor: rat TrxR1 inhibition | O89049 | recombinant rTrxR1, NADPH fluorescence consumption, selenite substrate | Potency, µM (series often up to 114 µM), without a hit: at the highest dose activity change, negative = inhibition, hits mostly inhibitors | hit rate 1% among 390,000; note: nearly all actives have a fitted effect of over 65% in size
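Rat TrxR1 (90 nM in the dispensed reagent) was pre-reduced with 400 uM NADPH for 5 min at room temperature, then incubated with compound for 15 min. After 400 uM selenite was added, NADPH fluorescence (Ex 340/Em 450 nm) was followed for 8 min.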
* hit, by the source's call; ? = inconclusive; . = no result given; ! = not confirmed by another sample; [ ] = dose if it differs, or a comment. Calls come from the whole dose curve; as a rule, active = well fitted curve in the direction sought with a large enough effect; inconclusive = small, poorly fitted or top-dose-only effect, or another doubt; inactive = no such curve, though single readings can be large; an effect the other way counts as inactive or inconclusive. Unless noted, % is set by controls: 0 for no effect and ±100 for the full control effect; potency is the fitted concentration of half-maximal effect.

SMILES	Sfp inh	VDR inhibitor	mIDH1 inhibitor	TrxR1 substrate	PLK1 PBD block	rTrxR1 inhibitor
O=C1NN(c2ccccc2)C(=O)/C1=C/c1coc2ccccc2c1=O	-6%	40µM*	-2%	7%	?	?
O=C(N/N=C/C=C/c1ccco1)/C(=C/c1ccccc1)NC(=O)c1ccccc1	45µM*	?	-1%	-7%[57.1 µM]	30µM*	20µM*
O=C1CCC/C1=C/Nc1cccc(F)c1	-8%	?	10%	-8%[57.1 µM]	19µM*	1%[57.1 µM]
O=C(Nc1cccc(Cl)c1)Nc1ccccc1C(=O)O	14%	-8%	12%	42%	-15%	17%
NC(=O)c1c(NC(NC(=O)c2ccco2)(C(F)(F)F)C(F)(F)F)sc2c1CCCC2	22µM*	-9%	1%	5%	?	?
CNS(=O)(=O)c1cccc(C(=O)NNC(=O)c2ccc(COc3ccccc3)cc2)c1	14%	5%	-4%	5%	-4%	21%
CCOC(=O)c1cc(CC)sc1N1C(=O)CC(Sc2ccccc2C(=O)O)C1=O (stereo not drawn)	3.5µM*	1%	9%	12%	?	?
COC(=O)c1ccc(CSc2nnc(C)s2)cc1	2%	-22%	4%	-4%[57.1 µM]	3.4µM*	15%[57.1 µM]
O=C(O)/C=C/c1ccc(O)c(O)c1	56µM*!	8%	0%	9%[57.1 µM]	-7%	?
C=CCc1c(C)nc(-c2ccccc2)nc1N/N=C(\C)c1ccccc1	45µM*	-1%	10%	1%	4%	7%
Cc1ccccc1N1CCN(C(=S)c2ccccc2)CC1	-1%	-18%	0%	-19%	-6%	-11%
Nc1nc(-c2ccccc2)c(-c2ccccc2)s1	-15%	?	5%	-3%	?	-6%
COc1ccccc1CN1CC(C(=O)NCCc2ccc(C)o2)CCC1=O (stereo not drawn)	?	11%	4%	1%	-11%	50µM*
Cc1cc(C=O)cc(C)c1[N+](=O)[O-]	.	.	.	3%	.	-6%
CCOc1cccc(C(=O)Nc2ccccc2C(=O)N2CCOCC2)c1	20%	-10%	0%	2%	3%	4%
O=C(O)c1cc([N+](=O)[O-])ccc1NCc1ccccc1Cl	4%	-27%	7%	-3%	24µM*	16%[57.1 µM]
CCOC(=O)C1CCCCN1S(=O)(=O)c1cc2c(cc1C)NC(=O)CO2 (stereo not drawn)	13%	-19%	-9%	1%	-6%	24%
CCCCCCCC1c2c(c(C)c(C)oc2=O)Oc2c(C)c(C)oc(=O)c21	.	-17%	-2%	-4%	-10%	3%
CC1Cc2nc(SCC(=O)Nc3nccs3)n(C)c(=O)c2S1 (stereo not drawn)	50µM*	-11%	13%	5%	-23%	13%
COc1cc(/C=C2/SC(N)=NC2=O)ccc1Oc1ccc([N+](=O)[O-])cc1[N+](=O)[O-]	-10%	-23%	3%	2%[57.1 µM]	-7%	-64%
O=C(Nc1ccc2nc(-c3ccc(Br)o3)[nH]c2c1)c1cccs1	-66%	-13%	7%	-1%	-13%	16µM*
CCc1nn2c(-c3ccco3)ccnc2c1-c1ccc(F)cc1	.	6%	0%	-1%	.	10%
CCS(=O)(=O)c1ncc(Cl)c(C(=O)Nc2ccccc2OC)n1	7%	?	14%	1%	3%	?
COc1ccc(C(=O)C[C@@H]2OC3CCCCC3N2S(=O)(=O)c2ccc(C)cc2)cc1OC (stereo partly drawn)	.	.	.	.	-1%	.
COc1cc([N+](=O)[O-])cc(/C=N/NC(=O)Cn2nccc2C)c1O	15%	?	-6%	-21%	27µM*	-3%
SMILES	Sfp inh	VDR inhibitor	mIDH1 inhibitor	TrxR1 substrate	PLK1 PBD block	rTrxR1 inhibitor
COc1ccc(CCN2C(=O)COc3ccccc3C2C(=O)Nc2ccc3c(c2)OCCO3)cc1OC (stereo not drawn)	.	.	.	.	2%	.
NC(=O)c1c(NC(=O)c2ccco2)sc2c1CCC2	-8%	15%	2%	3%	-11%	-13%
CC(C)C(C)(C#N)NC(=O)CSc1nc2scc(-c3ccco3)c2c(=O)n1-c1ccccc1 (stereo not drawn)	7.9µM*	-6%	5%	2%[11.4 µM]	-17%	-13%[11.4 µM]
CC(C)C(Cl)=NOC(=O)Nc1ccc(F)cc1	.	?	10%	7%[11.4 µM]	13µM*	?
Cc1cccc(-c2noc(-c3ccccc3C(=O)NCc3ccco3)n2)c1	40µM*	-6%	7%	-4%[57.1 µM]	-18%	-15%[57.1 µM]
CC(=O)c1cc(-c2ccccc2)n(CCC(=O)NCc2ccc(C)cc2)c1C	.	16%	1%	3%[57.1 µM]	.	13%[57.1 µM]
O=C(CSc1nc2ccccc2nc1Cc1ccccc1)N1CCc2ccccc21	.	4%	-3%	8%[57.1 µM]	.	33%[57.1 µM]
COc1cc(Cl)c(C)cc1NC(=S)NN	35µM*	5%	-2%	-1%	27µM*	2%[57.1 µM]
C[C@H](NC[C@H](O)CP(=O)(O)Cc1ccccc1)c1ccc(Cl)c(Cl)c1	89µM*!	0%	.	.	.	.
O=C(Cn1cnc2sc3c(c2c1=O)CCCC3)NCC(=O)Nc1c(F)cc(F)cc1Br	-19%	-14%	1%	-2%	30µM*	11%
Cc1cc(OCC(=O)OCC(=O)N2CCCCC2)ccc1Cl	.	.	-3%	.	-2%	.
COc1cc(OC)c(NC(=O)c2cc(CN3CCOCC3)on2)cc1Cl	.	-2%	-8%	0%[57.1 µM]	.	13%[57.1 µM]
O=C(O)C1=CCC=CC1C(=O)O (stereo not drawn)	.	.	9%	.	?	.
COc1ccc(/C=N/n2cnn(Cc3ccccc3Cl)c2=S)cc1OC	?	-8%	-5%	-8%[57.1 µM]	24µM*	-5%[57.1 µM]
COc1ccc(NC(=O)c2c(NCc3ccc(C)o3)sc3c2CCC(C)C3)c(OC)c1 (stereo not drawn)	.	-12%	-11%	-1%[57.1 µM]	.	-7%[57.1 µM]
CCOC(=O)c1c(S(=O)(=O)N2CCCC(C(=O)Nc3cc(C)ccn3)C2)c(C)n(C)c1C (stereo not drawn)	.	22%	9%	-3%[57.1 µM]	.	11%[57.1 µM]
